# PubChem BioAssay (Tox21)
# Results filed as inconclusive are left out. Entries that show only a call come without a potency. Values without a mark were called inactive. Activity calls are given as the source filed them. Unless noted, calls come from the whole dose curve; as a rule, active = well fitted curve in the direction sought with a large enough effect in the repeat runs; inconclusive = weak or mixed curves; inactive = no such curve, though single readings can be large; an effect the other way counts as inactive or inconclusive.
# Assays:
# [1] = qHTS assay to identify small molecule antagonists of the peroxisome proliferator-activated receptor gamma (PPARg) signaling pathway - cell viability counter screen (AID 743194); conditions: Potency: co-treated with 50 nM rosiglitazone; note: nearly all actives have a fitted effect of over 55% in size; note: potency is the fitted concentration of half-maximal effect
# Outline: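 Viability was measured as CellTiter-Glo luminescence in GeneBLAzer PPARg UAS-bla HEK293H cells. These cells had been exposed 17 h at 37 C to compounds together with rosiglitazone at 50 nM final, with the beta-lactamase readout taken in the same wells.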
# [2] = qHTS assay for small molecule agonists of the antioxidant response element (ARE) signaling pathway (AID 743202; active = well fitted activation curve with a large enough effect in the signal ratio in the repeat runs, not every such curve was filed as active; the % refers to the signal ratio; note: potency is the fitted concentration of half-maximal effect)
# Outline: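 Quantitative high-throughput format in HepG2 cells bearing an integrated ARE-beta-lactamase reporter. Compound exposure lasted 16 h at 37 C, and fluorescence was read 2 h after adding LiveBLAzer B/G substrate at room temperature.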
# [3] = qHTS assay for small molecule activators of the heat shock response signaling pathway (AID 743210; active = well fitted activation curve with a large enough effect in the signal ratio in the repeat runs, with a control signal flat, not every such curve was filed as active; the % refers to the signal ratio;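 note: HeLa cells with beta-lactamase reporter driven by heat shock elements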)
# Outline: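 HeLa HSE-bla cells, overnight plating; cpd in DMSO 5 h, 37 C; LiveBLAzer B/G FRET substrate 2.5 h RT; fluorescence intensity read.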
# [4] = system: thyroid hormone receptor (rat, GH3 cells); assay: qHTS assay to identify small molecule agonists of the thyroid receptor (TR) signaling pathway (AID 743066; calls by dose curve)
# [5] = biological target: Estrogen receptor (Homo sapiens) (UniProt P03372); assay: qHTS assay to identify small molecule antagonists of the estrogen receptor alpha (ER-alpha) signaling pathway (AID 743069; active = well fitted curve in the direction sought with a large enough effect in the signal ratio in the repeat runs, not every such curve was filed as active; the % refers to the signal ratio)
# Estrogen receptor (Homo sapiens), sequence (P03372 whole entry, looked up): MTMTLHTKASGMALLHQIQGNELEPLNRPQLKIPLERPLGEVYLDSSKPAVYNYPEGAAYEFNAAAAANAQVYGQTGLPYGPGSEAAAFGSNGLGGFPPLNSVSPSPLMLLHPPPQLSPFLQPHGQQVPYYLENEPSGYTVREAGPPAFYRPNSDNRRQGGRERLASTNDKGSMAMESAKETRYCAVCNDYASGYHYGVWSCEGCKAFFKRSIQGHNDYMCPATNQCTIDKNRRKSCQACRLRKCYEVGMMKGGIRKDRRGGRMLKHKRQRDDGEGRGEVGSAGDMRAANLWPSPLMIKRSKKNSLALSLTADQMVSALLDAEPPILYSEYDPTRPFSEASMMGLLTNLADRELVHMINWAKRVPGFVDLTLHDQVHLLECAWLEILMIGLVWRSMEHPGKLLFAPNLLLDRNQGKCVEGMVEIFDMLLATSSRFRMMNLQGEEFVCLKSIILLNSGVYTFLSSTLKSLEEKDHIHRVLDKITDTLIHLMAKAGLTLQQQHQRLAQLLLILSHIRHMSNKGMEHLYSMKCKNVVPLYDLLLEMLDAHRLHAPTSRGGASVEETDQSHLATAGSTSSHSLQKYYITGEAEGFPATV
# Outline: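 ER-alpha-UAS-bla GripTite HEK293 line; 2% charcoal-stripped FBS overnight; plated, 4 hr 37C/5% CO2; cpd in DMSO + 17beta-estradiol, 18 hr 37C; LiveBLAzer B/G FRET substrate 2 hr RT; fluorescence intensity.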
# [6] = qHTS assay to identify small molecule antagonists of the estrogen receptor alpha (ER-alpha) signaling pathway - cell viability counter screen (AID 743074; calls by dose curve;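 note: HEK293 cells carrying ER-alpha-UAS-bla reporter stimulated with 17beta-estradiol; nearly all actives have a fitted effect of over 45% in size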)
# [7] = biological target: Estrogen receptor (Homo sapiens) (UniProt P03372); assay: qHTS assay to identify small molecule agonists of the estrogen receptor alpha (ER-alpha) signaling pathway (AID 743075; calls by dose curve;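 note: HEK293 GripTite cells with ER-alpha and UAS-driven beta-lactamase reporter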)
# [8] = biological target: Estrogen receptor (Homo sapiens) (UniProt P03372); assay: qHTS assay to identify small molecule agonists of the estrogen receptor alpha (ER-alpha) signaling pathway using the BG1 cell line (AID 743079); conditions: BG1Luc4E2 cells, ERE-luciferase agonist, 22 h; at 70.3 µM (top of the series); note: nearly all actives have a fitted effect of over 20% in size
# [9] = qHTS assay to identify small molecule antagonists of the estrogen receptor alpha (ER-alpha) signaling pathway using the BG1 cell line - cell viability counter screen (AID 743081);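 note: compound given together with 17beta-estradiol as the ER stimulus; nearly all actives have a fitted effect of over 45% in size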
# Aromatase (Homo sapiens) = Aromatase (Homo sapiens) (UniProt P11511); assay: qHTS assay to identify aromatase inhibitors (AID 743083); note: nearly all actives have a fitted effect of over 55% in size
# Aromatase (Homo sapiens), sequence (P11511 whole entry, looked up): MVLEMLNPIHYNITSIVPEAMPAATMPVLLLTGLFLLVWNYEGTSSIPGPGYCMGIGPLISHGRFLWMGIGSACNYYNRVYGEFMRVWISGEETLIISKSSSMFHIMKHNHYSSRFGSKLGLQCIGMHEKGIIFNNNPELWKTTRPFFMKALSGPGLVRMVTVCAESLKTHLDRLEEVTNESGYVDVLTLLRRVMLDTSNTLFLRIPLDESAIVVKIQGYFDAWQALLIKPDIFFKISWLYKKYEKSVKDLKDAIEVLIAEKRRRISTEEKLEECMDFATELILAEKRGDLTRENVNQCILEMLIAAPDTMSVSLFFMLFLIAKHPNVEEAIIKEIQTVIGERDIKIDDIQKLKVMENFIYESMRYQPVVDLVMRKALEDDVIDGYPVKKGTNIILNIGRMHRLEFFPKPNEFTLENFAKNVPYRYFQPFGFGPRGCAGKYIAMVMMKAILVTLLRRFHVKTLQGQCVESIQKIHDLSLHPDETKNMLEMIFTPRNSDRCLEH
# [10] = qHTS assay to identify aromatase inhibitors - cell viability counter screen (AID 743084);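 note: cells stimulated with testosterone during compound exposure; nearly all actives have a fitted effect of over 55% in size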
# [11] = biological target: Aryl hydrocarbon receptor (Homo sapiens) (UniProt P35869); assay: qHTS assay to identify small molecule that activate the aryl hydrocarbon receptor (AhR) signaling pathway (AID 743085); note: nearly all actives have a fitted effect of over 15% in size; note: potency is the fitted concentration of half-maximal effect;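 for activation: HG2L7.5c1 human HepG2 liver cells with stably integrated DRE-driven firefly reporter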
# Aryl hydrocarbon receptor (Homo sapiens), sequence (P35869 whole entry, looked up): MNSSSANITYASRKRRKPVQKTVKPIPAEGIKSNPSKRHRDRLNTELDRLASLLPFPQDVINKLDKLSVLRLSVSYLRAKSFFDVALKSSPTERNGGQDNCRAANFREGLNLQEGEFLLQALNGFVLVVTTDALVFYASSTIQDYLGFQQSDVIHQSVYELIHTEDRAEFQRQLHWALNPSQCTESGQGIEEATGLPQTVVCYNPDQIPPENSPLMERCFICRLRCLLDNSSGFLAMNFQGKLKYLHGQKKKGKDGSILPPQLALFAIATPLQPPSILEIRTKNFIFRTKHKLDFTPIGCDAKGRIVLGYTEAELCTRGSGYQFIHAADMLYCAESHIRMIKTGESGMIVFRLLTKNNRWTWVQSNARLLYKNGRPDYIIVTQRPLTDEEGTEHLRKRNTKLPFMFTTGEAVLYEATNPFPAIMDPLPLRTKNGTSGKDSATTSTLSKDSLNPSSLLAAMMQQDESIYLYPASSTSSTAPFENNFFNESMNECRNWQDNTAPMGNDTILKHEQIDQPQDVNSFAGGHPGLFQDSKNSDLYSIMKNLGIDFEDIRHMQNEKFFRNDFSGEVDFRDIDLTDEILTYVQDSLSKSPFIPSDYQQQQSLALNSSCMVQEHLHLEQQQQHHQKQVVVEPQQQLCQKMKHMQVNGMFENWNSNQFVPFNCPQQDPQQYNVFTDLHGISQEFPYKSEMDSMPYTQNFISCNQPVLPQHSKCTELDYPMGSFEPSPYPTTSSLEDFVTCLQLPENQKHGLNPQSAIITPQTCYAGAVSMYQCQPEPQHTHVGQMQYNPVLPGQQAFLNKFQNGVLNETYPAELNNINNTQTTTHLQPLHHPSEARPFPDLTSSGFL
# Outline: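 Measured in HG2L7.5c1 cells: CellTiter-Fluor signal (30 min incubation, 37C) for viability, then luciferase luminescence (30 min, room temperature). Compound contact time was 24 h at 37C, following a 5 h pre-incubation.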
# [12] = qHTS assay to identify small molecule that activate the aryl hydrocarbon receptor (AhR) signaling pathway - cell viability counter screen (AID 743086);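 note: HepG2 liver cells carrying the AhR DRE luciferase reporter; nearly all actives have a fitted effect of over 45% in size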
# Outline: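 Cytotoxicity counter screen: CellTiter-Fluor signal (30 min, 37 C) in 4000 HepG2 cells/well carrying the DRE-luciferase reporter, following 24 h compound exposure at 37 C.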
# [13] = biological target: Peroxisome proliferator-activated receptor gamma (Homo sapiens) (UniProt P37231); assay: qHTS assay to identify small molecule agonists of the peroxisome proliferator-activated receptor gamma (PPARg) signaling pathway (AID 743094; active = well fitted activation curve with a large enough effect in the signal ratio in the repeat runs, not every such curve was filed as active; the % refers to the signal ratio)
# Peroxisome proliferator-activated receptor gamma (Homo sapiens), sequence (P37231 whole entry, looked up): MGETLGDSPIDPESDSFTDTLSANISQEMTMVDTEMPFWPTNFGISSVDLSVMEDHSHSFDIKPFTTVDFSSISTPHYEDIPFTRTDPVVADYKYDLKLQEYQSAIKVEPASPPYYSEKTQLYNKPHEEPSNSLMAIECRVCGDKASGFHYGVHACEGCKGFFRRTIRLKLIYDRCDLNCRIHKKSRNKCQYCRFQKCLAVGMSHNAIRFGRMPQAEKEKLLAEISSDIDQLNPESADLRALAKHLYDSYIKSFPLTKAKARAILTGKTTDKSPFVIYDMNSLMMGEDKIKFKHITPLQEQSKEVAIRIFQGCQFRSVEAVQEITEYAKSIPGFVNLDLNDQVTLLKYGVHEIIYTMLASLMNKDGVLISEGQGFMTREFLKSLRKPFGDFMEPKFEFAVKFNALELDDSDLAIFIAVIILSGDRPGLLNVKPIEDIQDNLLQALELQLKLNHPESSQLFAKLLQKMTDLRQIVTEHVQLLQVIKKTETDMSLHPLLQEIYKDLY
# Outline: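 Following 5 h plating at 37C, PPARg-bla HEK293H cells receive compound or DMSO for 17 h; fluorescence intensity is recorded after LiveBLAzer B/G loading for 1 h at room temperature.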
# [14] = biological target: Peroxisome proliferator-activated receptor gamma (Homo sapiens) (UniProt P37231); assay: qHTS assay to identify small molecule antagonists of the peroxisome proliferator-activated receptor gamma (PPARg) signaling pathway (AID 743191; calls by dose curve; note: nearly all actives have a fitted effect of over 30% in size; note: potency is the fitted concentration of half-maximal effect)
# Outline: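 Beta-lactamase reporter under UAS control in HEK293H PPARg-bla cells; compound treatment 17 h at 37C. Read-out: fluorescence intensity after 1 h room-temperature incubation with LiveBLAzer B/G FRET substrate.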
# [15] = qHTS assay for small molecule agonists of the antioxidant response element (ARE) signaling pathway - cell viability counter screen (AID 743203; calls by dose curve; note: nearly all actives have a fitted effect of over 55% in size)
# Outline: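 Compounds in DMSO were pinned onto ARE-bla HepG2 cells plated 5 hrs earlier at 2,000 cells/well. Sixteen hours later at 37C/5% CO2, CellTiter-Glo was added and luminescence measured after 30 min at room temperature.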
# [16] = qHTS assay for small molecule activators of the heat shock response signaling pathway - cell viability counter screen (AID 743209); note: nearly all actives have a fitted effect of over 50% in size
# Outline: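 Counter screen for cytotoxicity in HeLa HSE-bla reporter cells. Treatment was 5 h at 37 C; viability was detected by luminescent ATP assay (CellTiter-Glo) in the same wells as the beta-lactamase read.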
# [17] = qHTS assay to identify small molecule antagonists of the estrogen receptor alpha (ER-alpha) signaling pathway using the BG1 cell line (AID 743080; calls by dose curve;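 note: BG1 cells stimulated with 17beta-estradiol alongside compound; nearly all actives have a fitted effect of over 25% in size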)
# Outline: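 Quantitative HTS on the Tox21 10K library: BG1 cells with endogenous ER-alpha and ERE-luciferase reporter, 17beta-estradiol stimulation, 21.5 h compound exposure, luminescence endpoint with parallel fluorescence cytotoxicity counter-read.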
# [18] = qHTS assay to identify small molecule antagonists of the thyroid receptor (TR) signaling pathway (AID 743065); note: nearly all actives have a fitted effect of over 55% in size; note: potency is the fitted concentration of half-maximal effect
# Outline: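 Antagonism measured as loss of luciferase signal in GH3 cells stably carrying a TRE-luciferase reporter, co-treated with compound and T3 (1 nM final) for 23.5 h at 37 C. Viability was read in the same well by CellTiter-Fluor.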
structure (smiles),measurement,setting,value
CC(C(=O)c1ccccc1)N(C)C (stereo not given),Potency,[1],inactive
same,Potency,[2],inactive
same,outcome,[3],inactive
COC(=O)c1c(C(F)F)nc(C(F)(F)F)c(C2=NCCS2)c1CC(C)C,Potency,[4],inactive
same,Potency,[5],inactive
same,outcome,[6],inactive
same,Potency,[7],inactive
same,activation,[8],0.436%
same,Potency,[9],inactive
same,Potency,Aromatase (Homo sapiens),inactive
same,Potency,[10],inactive
same,Potency,[11],inactive
same,outcome,[12],inactive
same,outcome,[13],inactive
same,Potency,[14],inactive
same,Potency,[1],inactive
same,Potency,[2],inactive
same,Potency,[15],inactive
same,Potency,[16],inactive
c1ccc(N2CCNCC2)cc1,Potency,[1],inactive
same,Potency,[2],inactive
same,Potency,[15],inactive
same,Potency,[16],inactive
N#Cc1c(Cl)cccc1Cl,Potency,[4],inactive
same,outcome,[6],inactive
same,Potency,[7],inactive
same,activation,[8],-1.9%
same,Potency,[17],inactive
same,Potency,[9],inactive
same,Potency,Aromatase (Homo sapiens),inactive
same,Potency,[10],inactive
same,Potency,[11],inactive
same,outcome,[12],inactive
same,outcome,[13],inactive
same,Potency,[14],inactive
same,Potency,[1],inactive
same,Potency,[2],inactive
same,Potency,[16],inactive
same,outcome,[3],inactive
CN1CCC(N(Cc2ccccc2)c2ccccc2)CC1,Potency,[14],inactive
same,Potency,[1],inactive
same,Potency,[15],inactive
same,Potency,[16],inactive
same,outcome,[3],inactive
O=C1OC(CCN2CCCCC2)OC1(c1ccccc1)c1ccccc1 (stereo not given),Potency,[1],inactive
same,Potency,[2],23.7 µM (active)
same,Potency,[15],inactive
CN1C[C@@H](NS(=O)(=O)N(C)C)C[C@@H]2c3cccc4c3c(cn4C)C[C@H]21,Potency,[4],inactive
same,outcome,[6],inactive
same,Potency,[9],inactive
same,outcome,[12],inactive
same,Potency,[1],inactive
same,Potency,[2],inactive
same,Potency,[15],inactive
same,Potency,[16],inactive
Fc1cc(Br)ccc1CBr,Potency,[14],inactive
same,Potency,[1],inactive
same,Potency,[2],inactive
same,Potency,[15],inactive
OC(c1ccccc1)(c1ccccc1)C1CCNCC1,Potency,[4],inactive
same,outcome,[6],inactive
same,Potency,[9],inactive
same,Potency,Aromatase (Homo sapiens),inactive
same,Potency,[10],inactive
same,outcome,[12],inactive
same,outcome,[13],inactive
same,Potency,[14],inactive
same,Potency,[1],inactive
same,Potency,[15],inactive
same,Potency,[16],inactive
same,outcome,[3],inactive
CC(C)(C)NCC(O)c1cc(Cl)c(N)c(Cl)c1 (stereo not given),Potency,[18],inactive
same,Potency,[4],inactive
same,outcome,[6],inactive
same,Potency,Aromatase (Homo sapiens),inactive
same,Potency,[11],inactive
same,outcome,[12],inactive
same,outcome,[13],inactive
same,Potency,[14],inactive
same,Potency,[1],inactive
same,Potency,[2],inactive
same,Potency,[15],inactive
same,outcome,[3],inactive
Cc1ncc2n1-c1ccc(Cl)cc1C(c1ccccc1F)=NC2,Potency,[4],inactive
same,Potency,[7],inactive
same,Potency,[9],inactive
same,Potency,Aromatase (Homo sapiens),inactive
same,Potency,[10],inactive
same,outcome,[12],inactive
same,Potency,[14],inactive
same,Potency,[1],inactive
same,Potency,[15],inactive
same,outcome,[3],inactive
CCCCC(=O)Cl,Potency,[4],inactive
same,outcome,[6],inactive
same,Potency,[9],inactive
same,outcome,[12],inactive
same,Potency,[15],inactive
same,Potency,[16],inactive
same,outcome,[3],inactive
CC1=C(C(=O)O)N2C(=O)[C@@H](N)[C@H]2SC1,Potency,[14],inactive
same,Potency,[1],inactive
same,Potency,[2],inactive
same,Potency,[15],inactive
same,Potency,[16],inactive
same,outcome,[3],inactive
CC1COC2(c3ccccc3Cl)c3cc(Cl)ccc3NC(=O)CN12 (stereo not given),Potency,[14],inactive
same,Potency,[1],inactive
same,Potency,[15],inactive
same,Potency,[16],inactive
NC1=NC(=O)C(c2ccccc2)O1 (stereo not given),Potency,[18],inactive
same,Potency,[4],inactive
same,outcome,[6],inactive
same,Potency,[9],inactive
same,outcome,[12],inactive
same,Potency,[1],inactive
same,Potency,[2],inactive
same,Potency,[15],inactive
same,outcome,[3],inactive
C[C@]12CC[C@H]3[C@@H](CCC4=CC(=O)CC[C@@]43C)[C@@H]1CC[C@@H]2C(=O)O,Potency,[1],inactive
same,Potency,[15],inactive
same,Potency,[16],inactive
COP(N)(=S)Oc1ccccc1C(=O)OC(C)C (stereo not given),Potency,[4],inactive
same,Potency,[5],inactive
same,outcome,[6],inactive
same,Potency,[7],inactive
same,Potency,[9],inactive
same,Potency,Aromatase (Homo sapiens),inactive
same,Potency,[10],inactive
same,outcome,[12],inactive
same,outcome,[13],inactive
same,Potency,[14],inactive
same,Potency,[1],inactive
same,Potency,[2],inactive
same,Potency,[15],inactive
same,Potency,[16],inactive
same,outcome,[3],inactive
O=C(Nc1ccccc1)N(Cc1ccc(Cl)cc1)C1CCCC1,Potency,[18],21.7 µM (active)
same,Potency,[4],inactive
same,outcome,[6],inactive
same,Potency,[9],inactive
same,Potency,Aromatase (Homo sapiens),inactive
same,Potency,[10],inactive
same,Potency,[1],21.9 µM (active)
same,Potency,[16],inactive
same,outcome,[3],inactive
CCOP(=S)(Oc1cnc(C(C)(C)C)nc1)OC(C)C (stereo not given),Potency,[18],61.1 µM (active)
same,Potency,[4],inactive
same,outcome,[6],inactive
same,Potency,[9],inactive
same,Potency,[11],54.5 µM (active)
same,outcome,[12],inactive
same,outcome,[13],inactive
same,Potency,[14],inactive
same,Potency,[15],inactive
same,Potency,[16],inactive
O=c1oc2ccccc2c(O)c1C1CCCc2ccccc21 (stereo not given),Potency,[4],inactive
same,outcome,[6],inactive
same,Potency,[7],inactive
same,activation,[8],-13.4%
same,Potency,[17],inactive
same,Potency,[9],inactive
same,Potency,Aromatase (Homo sapiens),inactive
same,Potency,[10],inactive
same,Potency,[11],inactive
same,outcome,[12],inactive
same,Potency,[14],30.9 µM (active)
same,Potency,[1],inactive
same,Potency,[15],inactive
same,outcome,[3],inactive
CC(C(O)c1ccccc1)N(C)C/C=C/c1ccccc1 (stereo not given),Potency,[14],inactive
same,Potency,[1],inactive
same,Potency,[15],inactive
same,outcome,[3],inactive
CCOC(=O)C1(c2ccccc2)CCN(CCc2ccc(N)cc2)CC1,Potency,[1],inactive
same,Potency,[2],inactive
same,Potency,[15],inactive
same,Potency,[16],inactive
CC(C)CC(N(C)C)C1(c2ccc(Cl)cc2)CCC1 (stereo not given),Potency,[4],inactive
same,outcome,[6],inactive
same,Potency,[9],inactive
same,Potency,Aromatase (Homo sapiens),inactive
same,Potency,[10],inactive
same,Potency,[11],inactive
same,outcome,[12],inactive
same,Potency,[1],inactive
same,Potency,[2],inactive
same,Potency,[15],inactive
same,Potency,[16],inactive
CCC(=O)C(CCN(C)C)(c1ccccc1)c1ccccc1,Potency,[14],inactive
same,Potency,[1],inactive
same,Potency,[2],inactive
same,Potency,[15],inactive
same,Potency,[16],inactive
same,outcome,[3],inactive
Clc1ccccc1N1CCNCC1,Potency,[14],inactive
same,Potency,[1],inactive
same,Potency,[15],inactive
same,Potency,[16],inactive
same,outcome,[3],inactive
C[C@]1(O)CC[C@H]2[C@@H]3CCC4=CC(=O)CC[C@]4(C)[C@@]3(F)[C@@H](O)C[C@@]21C,outcome,[6],inactive
same,Potency,[9],inactive
same,Potency,Aromatase (Homo sapiens),inactive
same,Potency,[10],inactive
same,outcome,[12],inactive
same,outcome,[13],inactive
same,Potency,[14],inactive
same,Potency,[15],inactive
same,Potency,[16],inactive
same,outcome,[3],inactive
